Laboratory results published in PubChem BioAssay (NCI).
This is part of a sample that, as a whole, favours compounds with a hit. Of some 83,000 tested, about 20% had one in any assay.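 Interpretation: 100, growth as untreated; towards 0, rising growth inhibition; 0, no net growth; 0 to -100, cell death. Compounds scoring below 10 were considered active.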 Unmarked numbers belong to inactive results. Active and inactive are the calls of the source.

Legend:
Assay in all cases: NCI-60 one-dose screen, 48 h (100 = growth as untreated, 0 = no growth, -100 = all killed)
Details in all cases: 10 µM unless noted
SK-MEL-2 melanoma = test system: SK-MEL-2 melanoma
EKVX NSCLC = test system: EKVX NSCLC
SN12C renal = test system: SN12C renal
UO-31 renal = test system: UO-31 renal
TK-10 renal = test system: TK-10 renal
ACHN renal = test system: ACHN renal
CAKI-1 renal = test system: CAKI-1 renal
A498 renal = test system: A498 renal
CCRF-CEM leukemia = test system: CCRF-CEM leukemia
MOLT-4 leukemia = test system: MOLT-4 leukemia

| SMILES | growth (SK-MEL-2 melanoma) | growth (EKVX NSCLC) | growth (SN12C renal) | growth (UO-31 renal) | growth (TK-10 renal) | growth (ACHN renal) | growth (CAKI-1 renal) | growth (A498 renal) | growth (CCRF-CEM leukemia) | growth (MOLT-4 leukemia) |
| --- | --- | --- | --- | --- | --- | --- | --- | --- | --- | --- |
| Cc1ccc(C(=O)c2ccc(CC(=O)NN3C(=O)c4ccccc4C3=O)n2C)cc1 | 102% | 100% | 92.8% | 75.7% | 111% | 96.3% | 87.4% | 104% | 110% | 100% |
| O=C(Nc1ccc(Br)cc1)C1=NCCCCN1 | 103% | 86.1% | 94.7% | 67.6% | 93.4% | 64.1% | 52.4% | 95.7% | 84.5% | 96.5% |
| CC(=O)/C(=C/c1ccc([N+](=O)[O-])cc1)C(=O)c1ccccc1 | 89.4% | 101% | 91.6% | 69.1% | 87.8% | 83.8% | 96.3% | 112% | 33.7% | 21.4% |
| CN(C)S(=O)(=O)Oc1ccc(-c2sc3cc(OS(=O)(=O)N(C)C)ccc3c2C(=O)c2ccc(OCCN3CCCCC3)cc2)cc1 | 75.5% | 68.9% | 87.1% | 43.6% | 79% | 32.3% | 73.4% | 85.2% | 18.8% | 36.6% |
| Nc1ncnc2c1N=C(c1ccc3c(c1)OCO3)CC(c1cccc(Nc3ccnc4cc(C(F)(F)F)ccc34)c1)N2 (stereo not given) | 88% | 89.5% | 75.5% | 76.9% | 99% | 98.3% | 78.4% | 74.5% | 64.8% | 93.5% |
| CCOC(=O)CC1CSC(Nc2ccccc2)=N1 (stereo not given) | 97.4% | 104% | 103% | 91.8% | 86% | 105% | 103% | 83% | 98.3% | 101% |
| CNC1=C([N+](=O)[O-])C(c2ccc(OC)cc2)C(C#N)=C(c2cccs2)O1 (stereo not given) | 119% | 104% | 105% | 80.6% | 124% | 109% | 94.2% | 117% | 108% | 101% |
| S=C(c1ccc2c(c1)OCO2)N1CCN(c2cccc(Cl)c2)CC1 | 71.7% | 50.9% | 50.7% | 57.4% | 53.3% | 34.6% | 15.5% | 33.3% | 18.8% | 30.9% |
| CN1CCN(CCOc2ccc(-c3cnc4c(-c5cccc(F)c5F)cnn4c3)cc2)CC1 | 99.9% | 78.6% | 90.3% | 80.8% | -64.2% (active) | -22.7% (active) | -8.23% (active) | 95.4% | -13.3% (active) | 80.5% |
| COc1ccc(C2=CN3CC=CC3CC2=O)cc1 (stereo not given) | 96.2% | 87.3% | 109% | 103% | 82.5% | 102% | 95.8% | 111% | 106% | 96% |
| C=C1C(=O)O[C@H]2[C@H]1CC/C(COC(=O)/C=C\C(=O)NCc1ccc(Cn3c(=O)sn(CCCl)c3=O)cc1)=C\CC[C@@]1(C)O[C@@H]21 | 85.8% | 86.2% | 89.9% | 79.9% | 60.9% | 44.2% | 47.9% | 132% | 7.92% (active) | 35.1% |
| N=C(N)c1ccc(-c2ccc(-c3cc(Cl)cc(Cl)c3)s2)nc1 | 109% | 94.5% | 83% | 90.6% | 115% | 74.8% | 30.9% | 91.6% | 21.7% | 2.78% (active) |
| [2H]C([2H])([2H])Oc1ccc(F)cc1/C=C/C(=O)/C=C(O)/C=C/c1cc(F)ccc1OC([2H])([2H])[2H] | 98.2% | 107% | 90.7% | 91.5% | 121% | 106% | 93.6% | 99.4% | 86.9% | 75.1% |
| O=S(=O)(NCCNc1nccc(-c2c(-c3cccc(O)c3)nc3occn23)n1)c1ccc(Br)cc1 | 29.1% | 62.1% | 35.6% | 30.8% | 69.8% | 29.8% | 20.2% | 39.7% | 14.6% | 10.2% |
| CC(=O)c1ccc(Nc2nccc(-c3ccc4ccccc4c3)n2)cc1 | 91.7% | 96.5% | 101% | 86.1% | 87.2% | 98.8% | 104% | 1.1% (active) | 88.3% | 74.4% |
| CC1C(/C=N/NC(N)=S)C(C#N)(C#N)C1(C#N)C#N (stereo not given) | 114% | 104% | 105% | 82.4% | 118% | 103% | 91.8% | 103% | 96.5% | 88.8% |
| CCOc1c(OC)cc2c(c1O)C(=O)N[C@@H]1[C@@H](O)[C@@H](O)[C@H](O)C[C@@H]21 | 106% | 98% | 104% | 92.9% | 93.9% | 103% | 91.3% | 99.5% | 103% | 92.4% |
| Cc1c2cccnc2c(C)c2c1c1cc(CO)ccc1n2C | 29.9% | 20.3% | 14.7% | 17.9% | 26.7% | 13.9% | 7.09% (active) | -81.1% (active) | 29.9% | 22.9% |
| Cc1nc2cc(O)c(O)cc2cc1Oc1ccc(NC(=O)Nc2ccc(Cl)c(Cl)c2)cc1 | 77.7% | 98.5% | 85.6% | 58.6% | 85.3% | 39% | 27.3% | 118% | 19.9% | 12.6% |
| CCN1C(=O)N(CC)C2C1NC(=S)N2/N=C/c1ccc(C(F)(F)F)cc1 (stereo not given) | 87.9% | 81.6% | 82.4% | 62.3% | 95% | 79% | 37% | 44.9% | 80.2% | 70.5% |
| COc1ccc(Nc2ncccc2/C=C/C(=O)c2cc(OC)c(OC)c(OC)c2)cc1 | -37.6% (active) | 60.8% | -18.1% (active) | -79.6% (active) | -14.6% (active) | -83.4% (active) | -23.6% (active) | 64.6% | -10.4% (active) | -11.7% (active) |
| CCSc1oc(C)nc1[P+](c1ccccc1)(c1ccccc1)c1ccccc1 | 50% | 25.9% | 27.7% | 82.3% | 48.1% | 83.4% | 70.6% | 19.3% | 37.7% | 38.4% |
| O=[N+]([O-])c1cc(NS(=O)(=O)c2ccccc2)ccc1NS(=O)(=O)c1ccccc1 | 99.6% | 119% | 90.4% | 95.8% | 112% | 91.4% | 129% | 115% | 96.3% | 117% |
| C/C(=N\O)c1ccc(NC(=O)CSc2nnc(-c3cc(-c4ccc(S(C)(=O)=O)cc4)nc4ccccc34)n2-c2ccccc2)cc1 | 100% | 84.7% | 89.2% | 65.2% | 107% | 90.8% | 73.8% | 53.1% | 68.2% | 57.9% |
| Cn1ccc(=O)nc1 | 12.7% | 130% | 81.5% | 73.4% | 94.9% | -4.04% (active) | 73.4% | 98.1% | 86.7% | 74.6% |
| O=c1ccc(=O)n(-c2nc(-c3ccc([N+](=O)[O-])cc3)cs2)[nH]1 | 108% | 101% | 101% | 82.4% | 107% | 102% | 101% | 87.9% | 99.4% | 86.5% |
| CCOC(=O)c1c(C)c2c(n1Cc1ccccc1)CSCC2=O | -14.5% [100 µM] (active) | 12.4% [100 µM] | 13.7% [100 µM] | 24.6% [100 µM] | 11.5% [100 µM] | 10.6% [100 µM] | -30.5% [100 µM] (active) | 25.6% [100 µM] | 10.5% [100 µM] | 12.9% [100 µM] |
